# According to the antibiotic and cytotoxicity screens of Wong et al. (2023):
# The whole screen tested about 39,000 compounds, of which about 3,300 (8.5%) were called active. Only a selection was taken, and actives are over-represented in it overall.
# Tested on: HepG2
# Experiment: cytotoxicity call (relative viability < 0.9)
# Settings: 10 µM
row,Compound,cytotoxicity call
1,Cc1noc(C)c1NC(=O)N(C)C[C@H]1OCCCC[C@H](C)Oc2ccc(NC(=O)C3CCCCC3)cc2C(=O)N([C@@H](C)CO)C[C@@H]1C,inactive
2,N[C@H](CO)C(=O)O,inactive
3,C[C@H](CO)N1C[C@H](C)[C@H](CN(C)C(=O)Nc2ccccc2)Oc2ccc(NC(=O)C3CC3)cc2CC1=O,inactive
4,C[C@H](CO)N1C[C@H](C)[C@@H](CN(C)Cc2ccccc2)OCCCC[C@H](C)Oc2ccc(NS(=O)(=O)c3cccs3)cc2C1=O,inactive
5,COc1ccc(NC(=O)Nc2cccc3c2O[C@@H](CN(C)CC2CCCCC2)[C@H](C)CN([C@H](C)CO)C3=O)cc1,inactive
6,COc1ccc(CCNC(=O)[C@@]2(Cc3ccccc3I)c3ccccc3C(=O)N(C3CCCCC3)[C@H]2c2ccc(CO)cc2)cc1,inactive
7,C[C@@H]1CCCCO[C@@H](CN(C)CC2CCCCC2)[C@@H](C)CN([C@@H](C)CO)C(=O)c2cc(NC(=O)Nc3ccccc3)ccc2O1,active
8,C[C@@H]1CCCCO[C@@H](CN(C)C(=O)Nc2ccc(C(F)(F)F)cc2)[C@H](C)CN([C@@H](C)CO)C(=O)c2cc(NC(=O)CCC(F)(F)F)ccc2O1,inactive
9,COCC(=O)Nc1ccc2c(c1)C(=O)N(C)C[C@@H](OC)[C@@H](C)CN(Cc1ccccc1OC)[C@H](C)CO2,inactive
10,CCOC(=O)CSc1nnc2c3sc4nc(N5CCOCC5)c5c(c4c3ncn12)CC(C)(C)OC5,active
11,C[C@@H]1CN([C@@H](C)CO)C(=O)c2cc(C#CC3(O)CCCC3)cnc2O[C@H]1CN(C)S(=O)(=O)c1ccc(F)cc1,inactive
12,C[C@@H]1CN([C@H](C)CO)C(=O)c2cc(NS(=O)(=O)c3cn(C)cn3)ccc2O[C@@H]1CN(C)Cc1ccccc1,inactive
13,Cc1cc(=O)n2c(C)nnc2[nH]1,inactive
14,NCCc1ccc(O)c(O)c1,inactive
15,COc1cc(Nc2ncc3c(n2)-c2ccc(Cl)cc2C(c2c(F)cccc2OC)=NC3)ccc1C(=O)O,active
16,COCC#Cc1cnc2c(c1)C(=O)N([C@H](C)CO)C[C@@H](C)[C@@H](CN(C)S(=O)(=O)c1ccccc1)O2,inactive
17,COc1c(C)cc(-c2cc3c(c(CCc4ccccc4)n2)[Si](C(C)C)(C(C)C)O[C@H]3c2ccccc2)cc1C,inactive
18,O=C1OC(c2cc(I)c(O)c(I)c2)(c2cc(I)c(O)c(I)c2)c2ccccc21,inactive
19,COc1ccccc1C(=O)Nc1ccc2c(c1)C(=O)N(C)[C@@H]1CC[C@H](CC(=O)NCc3ccc(Cl)c(Cl)c3)O[C@@H]1CO2,inactive

row,Compound,cytotoxicity call
1,COc1ccc(CN(C)C[C@@H]2OCCCC[C@H](C)Oc3ccc(NC(=O)Nc4ccc(C(F)(F)F)cc4)cc3C(=O)N([C@H](C)CO)C[C@@H]2C)cc1,active
2,C[C@H](CO)N1C[C@H](C)[C@H](CN(C)S(=O)(=O)c2ccccc2)Oc2c(NC(=O)c3cnccn3)cccc2C1=O,inactive
3,CC(C)NC(=O)Nc1ccc2c(c1)C(=O)N([C@H](C)CO)C[C@@H](C)[C@@H](CN(C)C(=O)C1CCCCC1)OCCCC[C@H](C)O2,inactive
4,O=C(/C=N/O)Nc1ccccc1C(=O)O,inactive
5,Cc1noc(C)c1S(=O)(=O)N(C)C[C@H]1Oc2ccc(NC(=O)NC(C)C)cc2CC(=O)N([C@@H](C)CO)C[C@@H]1C,inactive
6,C[C@@H]1CN([C@@H](C)CO)C(=O)Cc2cc(NC(=O)Nc3ccc4c(c3)OCO4)ccc2O[C@H]1CN(C)C(=O)Nc1ccc(C(F)(F)F)cc1,inactive
7,C[C@H]1CN([C@@H](C)CO)C(=O)c2c(c3ccccc3n2C)-c2ccccc2CO[C@H]1CN(C)Cc1cccc(F)c1,inactive
8,C[C@H](CO)N1C[C@H](C)[C@H](CN(C)Cc2ccccc2)Oc2c(NC(=O)Nc3ccc(C(F)(F)F)cc3)cccc2C1=O,inactive
9,C[C@@H]1CN([C@H](C)CO)C(=O)c2cc(-c3cccnc3)cnc2O[C@@H]1CN(C)C(=O)Nc1ccc2c(c1)OCO2,inactive
10,C=CCN(Cc1ccccc1)C(=O)[C@@H]1N(CCOCCO)C(=O)[C@@H]2[C@H](C(=O)O)[C@@H]3C=C[C@@]21O3,inactive
11,C[C@@H]1CN([C@@H](C)CO)C(=O)c2cc(NC(=O)C3CC3)ccc2O[C@@H]1CN(C)Cc1ccc(-c2ccccc2)cc1,inactive
12,COc1ccc(CN(C)C[C@H]2Oc3c(NC(=O)CCCCCC(=O)Nc4ccccc4N)cccc3C(=O)N([C@@H](C)CO)C[C@@H]2C)cc1,active
13,CCOC(=O)C[C@H]1CCCNC1,inactive
14,C[C@@H]1CN([C@@H](C)CO)C(=O)c2cccc(NC(=O)CCCCCC(=O)Nc3ccccc3N)c2O[C@H]1CN(C)Cc1ccc(C(F)(F)F)cc1,inactive
15,C[C@@H]1CCCCO[C@H](CN(C)C(=O)Nc2ccc(F)cc2)[C@H](C)CN([C@@H](C)CO)C(=O)c2cc(NC(=O)Nc3cccc4ccccc34)ccc2O1,inactive
16,COc1ccc2c3c(n(c2c1)C)[C@H](CO)N(C[C@]13CCN(CC1)C(=O)c1cccnc1)C(=O)c1cccnc1,inactive
17,O=C(N[C@@H](c1ccc(-c2ccccc2)cc1)c1cnccn1)C1CCN(CCCOc2ccccc2)CC1,active
18,C[C@H]1CCCCO[C@H](CN(C)CC2CC2)[C@@H](C)CN([C@@H](C)CO)C(=O)c2cc(NC(=O)Nc3ccc(C(F)(F)F)cc3)ccc2O1,inactive
19,C[C@H](CO)N1C[C@H](C)[C@H](CN(C)Cc2ccc(Cl)c(Cl)c2)Oc2ccc(NC(=O)Nc3ccc(F)cc3)cc2CC1=O,active
